Source: PubChem BioAssay (Tox21)
Results filed as inconclusive are left out. The source made the active and inactive calls. Unless noted, calls come from the whole dose curve.

Tests used:
[1] = Nuclear factor erythroid 2-related factor 2/antioxidant responsive element (Nrf2/ARE) small molecule agonists: luciferase reporter gene qHTS assay in human keratinocytes (AID 1919969); note: nearly all actives have a fitted effect of over 35% in size
[2] = target: Gonadotropin-releasing hormone receptor (Homo sapiens) (UniProt P30968); assay: Human gonadotropin-releasing hormone receptor (GnRHR) small molecule agonists, calcium flux assay in GnRHR-HEK293 cells (AID 1920063); note: nearly all actives have a fitted effect of over 35% in size
Chain of Gonadotropin-releasing hormone receptor (Homo sapiens) (P30968 whole entry, looked up): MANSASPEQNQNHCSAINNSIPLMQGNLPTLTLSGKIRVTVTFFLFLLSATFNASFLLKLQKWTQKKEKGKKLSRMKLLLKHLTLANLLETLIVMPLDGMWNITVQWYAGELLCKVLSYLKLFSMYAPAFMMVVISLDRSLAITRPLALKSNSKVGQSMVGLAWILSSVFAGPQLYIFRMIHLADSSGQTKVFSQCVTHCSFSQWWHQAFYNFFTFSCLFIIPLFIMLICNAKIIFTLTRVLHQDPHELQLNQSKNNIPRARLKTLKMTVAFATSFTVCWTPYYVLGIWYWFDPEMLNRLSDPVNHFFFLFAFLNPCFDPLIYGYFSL
How it was run: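 Intracellular calcium rise is the read-out: engineered human GnRHR HEK293 cells, dye-loaded, are exposed to DMSO-dissolved compounds and fluorescence at Ex/Em 480/540 is tracked for 3 min.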

[3] = target: KiSS-1 receptor (Homo sapiens) (UniProt Q969F8); assay: Human kisspeptin (KISS1R) small molecule agonists, calcium flux assay in KISS1R-HEK293 cells (AID 1920064; active = well fitted activation curve with a large enough effect in the repeat runs)
Chain of KiSS-1 receptor (Homo sapiens) (Q969F8 whole entry, looked up): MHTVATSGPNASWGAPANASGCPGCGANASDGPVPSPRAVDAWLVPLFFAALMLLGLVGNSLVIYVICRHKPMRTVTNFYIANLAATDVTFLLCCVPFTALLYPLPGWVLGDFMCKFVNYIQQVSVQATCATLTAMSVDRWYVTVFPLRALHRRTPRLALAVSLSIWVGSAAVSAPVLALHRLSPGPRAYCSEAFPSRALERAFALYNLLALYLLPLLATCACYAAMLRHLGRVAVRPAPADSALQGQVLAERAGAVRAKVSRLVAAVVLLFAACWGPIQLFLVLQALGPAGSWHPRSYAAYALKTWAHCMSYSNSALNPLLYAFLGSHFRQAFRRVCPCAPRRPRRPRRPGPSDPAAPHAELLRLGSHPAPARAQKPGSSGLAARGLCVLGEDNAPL
How it was run: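 Concentration-response testing used 15 concentrations in triplicate on human KISS1R-expressing HEK293 cells. Calcium-dependent fluorescence (Ex/Em 480/540) was followed kinetically for 3 min after compound transfer.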

[4] = G protein-coupled receptor (GPCR) small molecule agonists, calcium flux assay: HEK293 wild type cell line counter screen (AID 1920065)
How it was run: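 Fluorescence intensity signals activation. After overnight (18 h) culture and a 1 h calcium dye load at 37 C, compounds are added by pin tool and the plate read at 480/540 nm for 3 min in 1 s steps.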

[5] = p53 small molecule agonists, cell-based qHTS assay with human liver microsomes (AID 1963577);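 note: p53 response element beta-lactamase reporter cells with liver microsomes plus NADPH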
How it was run: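 In this qHTS, p53 response-element beta-lactamase cells receive test compound together with a microsome/NADPH activating system (0.5 mg/mL final each) and are incubated 16 h at 37 C before LiveBLAzer fluorescence detection.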

[6] = p53 small molecule agonists, cell-based qHTS assay with rat liver microsomes (AID 1963578)
How it was run: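 Agonist mode in p53RE-bla reporter cells, with compounds co-incubated 16 h at 37 C alongside 0.5 mg/mL rat liver microsomes and 0.5 mg/mL NADPH (final), followed by a 2 h LiveBLAzer detection step.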

[7] = p53 small molecule agonists, cell-based qHTS assay with human liver microsomes: qHTS cell viability counter screen (AID 1963579); note: nearly all actives have a fitted effect of over 45% in size
How it was run: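 Metabolically activated exposure: compounds, human liver microsomes and NADPH (0.5 mg/mL final apiece) were added to p53RE-bla cells seeded 5 h earlier, left 16 h at 37 C, and then assessed for viability by CellTiter-Glo luminescence.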

[8] = p53 small molecule agonists, cell-based qHTS assay with rat liver microsomes: qHTS cell viability counter screen (AID 1963580); note: nearly all actives have a fitted effect of over 45% in size
How it was run: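 Cytotoxicity counter screen: intracellular ATP measured by CellTiter-Glo luminescence in the same wells as the beta-lactamase reporter read, on HCT-116 p53RE-bla cells exposed 16 h at 37 C to compounds with rat liver microsomes and NADPH, each 0.5 mg/mL final.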

[9] = p53 small molecule agonists, cell-based qHTS assay: qHTS cell viability counter screen (AID 1963581); note: nearly all actives have a fitted effect of over 45% in size
How it was run: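 Luminescence from CellTiter-Glo, reflecting ATP content, serves as the cytotoxicity measure; it is taken after the 2 h reporter substrate step in HCT-116 p53RE-bla cells dosed for 16 h at 37 C.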

[10] = p53 small molecule agonists, cell-based qHTS assay (AID 1963582; active = well fitted activation curve with a large enough effect in the signal ratio in the repeat runs, not every such curve was filed as active; the % refers to the signal ratio)
How it was run: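 After plating, p53RE-bla cells sat 5 h in the incubator; compounds or DMSO vehicle were pinned in; a 16 h incubation at 37 C followed; FRET substrate was added and, 2 h later at RT, fluorescence was measured.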

[11] = target: 5-hydroxytryptamine receptor 2A (Homo sapiens) (UniProt P28223); assay: 5-hydroxytryptamine receptor 2A (HTR2A) small molecule agonists, cell-based qHTS assay (AID 1963587); note: nearly all actives have a fitted effect of over 30% in size
Chain of 5-hydroxytryptamine receptor 2A (Homo sapiens) (P28223 whole entry, looked up): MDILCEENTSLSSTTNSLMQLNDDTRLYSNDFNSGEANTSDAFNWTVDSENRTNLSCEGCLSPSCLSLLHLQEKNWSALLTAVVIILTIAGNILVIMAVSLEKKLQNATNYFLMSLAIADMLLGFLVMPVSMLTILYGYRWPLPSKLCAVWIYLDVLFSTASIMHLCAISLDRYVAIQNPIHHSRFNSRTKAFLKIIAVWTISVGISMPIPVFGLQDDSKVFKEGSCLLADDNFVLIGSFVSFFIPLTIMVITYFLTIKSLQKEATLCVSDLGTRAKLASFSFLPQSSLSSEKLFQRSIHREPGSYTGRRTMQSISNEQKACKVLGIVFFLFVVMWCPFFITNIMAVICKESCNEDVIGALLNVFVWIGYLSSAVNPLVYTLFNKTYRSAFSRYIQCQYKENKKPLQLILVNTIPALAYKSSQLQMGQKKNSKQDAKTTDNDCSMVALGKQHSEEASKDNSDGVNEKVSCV
How it was run: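 CHO cells stably expressing human HTR2A, plated 18 h, loaded with calcium dye 1 h at 37 C. Agonist mode: compounds added and intracellular calcium fluorescence recorded kinetically for 2 min at 1 sec intervals.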

[12] = target: Muscarinic acetylcholine receptor M1 (Homo sapiens) (UniProt P11229); assay: Cholinergic receptor muscarinic 1 (CHRM1) small molecule antagonists, cell-based qHTS assay (AID 1963588); note: nearly all actives have a fitted effect of over 40% in size
Chain of Muscarinic acetylcholine receptor M1 (Homo sapiens) (P11229 whole entry, looked up): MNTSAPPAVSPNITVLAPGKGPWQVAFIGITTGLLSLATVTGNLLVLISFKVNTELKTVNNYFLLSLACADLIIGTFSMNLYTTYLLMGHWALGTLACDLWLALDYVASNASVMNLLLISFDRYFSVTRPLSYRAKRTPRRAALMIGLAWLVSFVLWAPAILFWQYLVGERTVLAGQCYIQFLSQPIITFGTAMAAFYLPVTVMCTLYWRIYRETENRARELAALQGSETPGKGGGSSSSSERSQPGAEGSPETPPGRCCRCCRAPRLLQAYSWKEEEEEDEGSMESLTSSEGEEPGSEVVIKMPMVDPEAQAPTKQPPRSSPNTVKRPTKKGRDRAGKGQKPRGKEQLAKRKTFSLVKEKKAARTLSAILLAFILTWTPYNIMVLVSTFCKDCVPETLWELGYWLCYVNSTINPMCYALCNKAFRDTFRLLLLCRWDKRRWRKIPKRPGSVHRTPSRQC
How it was run: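 Compounds were tested at 15 concentrations in three independent runs. Dye-loaded CHRM1-CHO cells were exposed 5 min at room temperature before stimulation by acetylcholine added at 50nM. Intracellular calcium was read kinetically on FDSS for 3 min.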

[13] = target: Muscarinic acetylcholine receptor M1 (Homo sapiens) (UniProt P11229); assay: Cholinergic receptor muscarinic 1 (CHRM1) small molecule agonists, cell-based qHTS assay (AID 1963589); note: nearly all actives have a fitted effect of over 35% in size
How it was run: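 Fluorescent calcium dye reports M1 activation in stably transfected CHO cells. Compounds, 15 concentrations, added after 1 h dye loading at 37 C; kinetic reading at 1 sec intervals.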

[14] = cAMP Responsive Elements (CRE) small molecule agonists, cell-based qHTS assay (AID 1963590)
How it was run: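 Compound exposure lasted 3 h at 37 C/5% CO2 in CRE-bla HEK 293T cells grown in assay medium with 10% dialyzed FBS and 25 mM HEPES. Reporter signal came from LiveBLAzer B/G FRET substrate, 2 h, room temperature.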

[15] = cAMP Responsive Elements (CRE) small molecule antagonists, cell-based qHTS assay (AID 1963591; active = well fitted inhibition curve with a large enough effect in the signal ratio in the repeat runs, not every such curve was filed as active; the % refers to the signal ratio)
How it was run: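 Stimulation used NKH477 at a final 0.25 uM for 3 h in compound-treated CRE-bla HEK293T cells, seeded 18 h beforehand. Reporter activity was measured with LiveBLAzer B/G FRET substrate after 2 h at room temperature.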

[16] = target: Beta-2 adrenergic receptor (Homo sapiens) (UniProt P07550); assay: Adrenergic beta2 receptor (ADRB2) small molecule antagonists, cell-based qHTS assay (AID 1963592); note: series mostly up to about 92 µM; nearly all actives have a fitted effect of over 50% in size
Chain of Beta-2 adrenergic receptor (Homo sapiens) (P07550 whole entry, looked up): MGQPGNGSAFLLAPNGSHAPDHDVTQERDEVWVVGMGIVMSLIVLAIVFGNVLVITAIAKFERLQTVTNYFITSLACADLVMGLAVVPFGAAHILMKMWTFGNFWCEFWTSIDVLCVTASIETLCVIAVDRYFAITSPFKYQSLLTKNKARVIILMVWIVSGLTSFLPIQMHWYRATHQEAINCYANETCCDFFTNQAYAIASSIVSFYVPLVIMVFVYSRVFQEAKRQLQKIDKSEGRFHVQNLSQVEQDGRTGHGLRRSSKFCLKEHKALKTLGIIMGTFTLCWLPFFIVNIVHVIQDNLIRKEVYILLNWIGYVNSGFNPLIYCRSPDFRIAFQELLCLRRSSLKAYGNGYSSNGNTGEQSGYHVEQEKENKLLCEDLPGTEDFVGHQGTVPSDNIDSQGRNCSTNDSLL
How it was run: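 Assay format: CHO-ADRB2 cells, 18-20hr seeding at 37C/5% CO2, then compound plus 1nM isoproterenol agonist mix for 0.5hr RT. Homogeneous time-resolved fluorescence cAMP detection after 1hr, expressed as 665/615 nm ratio.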

[17] = target: D(2) dopamine receptor (Homo sapiens) (UniProt P14416); assay: Dopamine D2 receptor (DRD2) small molecule agonists, cell-based qHTS assay (AID 1963594); note: nearly all actives have a fitted effect of over 35% in size
Chain of D(2) dopamine receptor (Homo sapiens) (P14416 whole entry, looked up): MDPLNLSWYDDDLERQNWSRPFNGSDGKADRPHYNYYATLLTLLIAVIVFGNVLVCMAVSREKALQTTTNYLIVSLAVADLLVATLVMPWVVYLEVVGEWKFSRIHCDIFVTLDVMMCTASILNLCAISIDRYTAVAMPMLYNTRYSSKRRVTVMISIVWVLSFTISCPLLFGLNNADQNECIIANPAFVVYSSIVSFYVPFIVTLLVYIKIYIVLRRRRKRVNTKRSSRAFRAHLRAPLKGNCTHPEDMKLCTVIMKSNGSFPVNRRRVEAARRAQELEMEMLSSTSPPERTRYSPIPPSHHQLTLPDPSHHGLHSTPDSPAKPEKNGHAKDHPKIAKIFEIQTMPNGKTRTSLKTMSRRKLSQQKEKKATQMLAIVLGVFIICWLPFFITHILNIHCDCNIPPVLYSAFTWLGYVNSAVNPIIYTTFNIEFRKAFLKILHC
How it was run: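 HEK293 cells stably expressing human DRD2, pre-treated with PDE inhibitor Ro20-1724 (0.1 mM final) and compound 10 min at room temperature, then stimulated with NKH477 (200nM […]) for 30 min. cAMP read by HTRF (665/620 nm).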

[18] = target: D(2) dopamine receptor (Homo sapiens) (UniProt P14416); assay: Dopamine D2 receptor (DRD2) small molecule antagonists, cell-based qHTS assay (AID 1963595; active = well fitted inhibition curve with a large enough effect in the signal ratio in the repeat runs, with a control signal flat; the % refers to the signal ratio)
How it was run: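 Antagonist mode in DRD2-HEK293 cells: after compound addition with 0.1 mM Ro20-1724, cells received quinpirole (12 nM) and NKH477 (200 nM) for 30 min at room temperature; HTRF cAMP read after 1 h detection.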

[19] = target: Beta-2 adrenergic receptor (Homo sapiens) (UniProt P07550); assay: Adrenergic beta2 receptor (ADRB2) small molecule agonists, cell-based qHTS assay (AID 1963593);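 note: CHO cells stably overexpressing human ADRB2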
How it was run: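 CHO cells stably over-expressing ADRB2 were plated overnight at 37C, then dosed with compounds plus a stimulation mix containing 100uM IBMX and 25uM Ro-20-1724 for 0.5hr at room temperature. cAMP was measured by HTRF competition, 1hr.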

[20] = target: 5-hydroxytryptamine receptor 2A (Homo sapiens) (UniProt P28223); assay: 5-hydroxytryptamine receptor 2A (HTR2A) small molecule antagonists, cell-based qHTS assay (AID 1963586); note: nearly all actives have a fitted effect of over 45% in size
How it was run: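 CHO cells stably expressing human HTR2A were plated for 18 h at 37 C, then loaded with calcium dye for 1 h. Compounds were preincubated 5 min at room temperature before DOI (4 nM solution) was added. Kinetic fluorescence was read for 3 min.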

Measured: Potency

ClC(c1ccccc1)(c1ccccc1)c1ccccc1
not listed: [19] | [20]
inactive: all other assays above

CN(CCOc1ccc(CC2SC(=O)NC2=O)cc1)c1ccccn1 (centres undefined)
inactive: [1] | [2] | [3] | [4] | [5] | [7] | [8] | [9] | [16] | [17] | [18]

CCOC(=O)OC(=O)OCC
not listed: [20]
inactive: all other assays above

CCC(C)C1CCCCC1=O (centres undefined)
not listed: [12] | [13]
inactive: all other assays above

CCCCCCCCCCCCCCCCC
not listed: [8]
inactive: all other assays above

CNC(=O)NC
not listed: [11] | [19]
inactive: all other assays above

O=C(O)c1cc(-c2ccccc2)nc2ccccc12
not listed: [10] | [12] | [14] | [18]
inactive: all other assays above
